What all share (assay): peptide microarray binding signal (635 nm), min-max normalized on array (fraction of array maximum); higher = stronger binding
Holding throughout (conditions): peptide region: H3 1-13

Assay [1] has as its target T1, HaloTag-ATRX ADD domain (163-292).
T1 chain: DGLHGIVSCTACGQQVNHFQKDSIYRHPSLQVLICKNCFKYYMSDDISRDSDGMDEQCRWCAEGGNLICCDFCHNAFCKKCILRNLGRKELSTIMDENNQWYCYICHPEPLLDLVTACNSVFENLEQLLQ
As to the method:
(§1)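 Histone 13-mer peptides were synthesized as cellulose conjugates with a C-terminal 20-atom PEG linker and printed in triplicate on nitrocellulose. The sequence given is the unmodified backbone; PTMs (Kme1/2/3, Kac, Sph/Tph, Rme/Rme2a/Rme2s, Rcit) are listed in the label and the 'peptide modifications' condition. Slides were probed at 4 °C for 1 h with biotin-labelled (HQ)5-HaloTag reader fusions (ATRX-ADD, ING2-PHD) then streptavidin-Alexa647, or with rabbit histone antibodies then anti-rabbit Alexa647. The mean 635 nm signal of the triplicate spots was scaled 0-1 between the lowest and highest values on each array.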

Assay [2] has as its target HaloTag-ING2 PHD (mouse Ing2 200-280). The procedure: as §1
In assay [3] the target is anti-H3K4me3 antibody ab8580. The procedure:
as §1

For assay [4], the target named is anti-H3K9me3 antibody ab8898. As to the method:
as §1

[5] abbreviates: peptide modifications: H3R2me1 H3K9me3, binder concentration: 1:2,000 dilution.
Where [6] appears, read: peptide modifications: H3R2me1 H3K9me3, binder concentration: 1:10,000 dilution.
Setting [7] is: peptide modifications: H3R2cit H3K9me3, binder concentration: 1:2,000 dilution.
[8] abbreviates: peptide modifications: H3R2cit H3K9me3, binder concentration: 1:10,000 dilution.
The mark [9] stands for this setting: peptide modifications: H3R2me2a H3K4ac, binder concentration: 1:2,000 dilution.
Setting [10] is: peptide modifications: H3R2me2a H3K4ac, binder concentration: 1:10,000 dilution.
The mark [11] stands for this setting: peptide modifications: H3R2me1 H3K9me2, binder concentration: 1:2,000 dilution.
The mark [12] stands for this setting: peptide modifications: H3R2me1 H3K9me2, binder concentration: 1:10,000 dilution.
Where [13] appears, read: peptide modifications: H3R2me2a H3K9ac, binder concentration: 1:2,000 dilution.
[14] abbreviates: peptide modifications: H3R2me2a H3K9ac, binder concentration: 1:10,000 dilution.
Setting [15] is: peptide modifications: H3R2cit, binder concentration: 1:2,000 dilution.
[16] abbreviates: peptide modifications: H3R2cit, binder concentration: 1:10,000 dilution.
Where [17] appears, read: peptide modifications: H3R2cit H3T3ph, binder concentration: 1:2,000 dilution.
[18] abbreviates: peptide modifications: H3R2cit H3T3ph, binder concentration: 1:10,000 dilution.
Setting [19] is: peptide modifications: H3R2me2a H3K4me3, binder concentration: 1:2,000 dilution.
Where [20] appears, read: peptide modifications: H3R2me2a H3K4me3, binder concentration: 1:10,000 dilution.
The mark [21] stands for this setting: peptide modifications: H3R2me1 H3T3ph, binder concentration: 1:2,000 dilution.
The mark [22] stands for this setting: peptide modifications: H3R2me1 H3T3ph, binder concentration: 1:10,000 dilution.
Setting [23] is: peptide modifications: H3R2me1 H3K4ac, binder concentration: 1:2,000 dilution.
Where [24] appears, read: peptide modifications: H3R2me1 H3K4ac, binder concentration: 1:10,000 dilution.

± gives the standard deviation.

The source of these data is the supplement of paper PMC4022240.

B1: H3 1-13 A Rme T K Q T A R Kme3 S T G G (peptide)
chain: ARTKQTARKSTGG
For the molecule B1, the “peptide microarray binding signal” value was 1 ± 0.14 in assay [1] (peptide modifications: H3R2me1 H3K9me3, binder concentration: 50 nM); 1 ± 0.23 in assay [1] (peptide modifications: H3R2me1 H3K9me3, binder concentration: 500 nM); 0.0582 ± 0.011 in assay [2] (peptide modifications: H3R2me1 H3K9me3, binder concentration: 10 nM); 0.106 ± 0.024 in assay [2] (peptide modifications: H3R2me1 H3K9me3, binder concentration: 100 nM); 0.088 ± 0.024 in assay [3] (setting [5]); 0.0951 ± 0.017 in assay [3] (setting [6]). Also, the “peptide microarray binding signal” value was 0.544 ± 0.12 in assay [4] (setting [5]) and 0.357 ± 0.091 in assay [4] (setting [6]).

B2: H3 1-13 A Rcit T K Q T A R Kme3 S T G G (peptide)
chain: ARTKQTARKSTGG
Take B2: the “peptide microarray binding signal” value in assay [1] (peptide modifications: H3R2cit H3K9me3, binder concentration: 50 nM) amounted to 0.435 ± 0.044; in assay [1] (peptide modifications: H3R2cit H3K9me3, binder concentration: 500 nM), 0.525 ± 0.024; in assay [2] (peptide modifications: H3R2cit H3K9me3, binder concentration: 10 nM) it was 0.0492 ± 0.0064; in assay [2] (peptide modifications: H3R2cit H3K9me3, binder concentration: 100 nM), 0.0792 ± 0.014; in assay [3] (setting [7]), 0.137 ± 0.007; in assay [3] (setting [8]), 0.0635 ± 0.0071. Moreover, the “peptide microarray binding signal” value in assay [4] (setting [7]) worked out at 0.676 ± 0.04; in assay [4] (setting [8]), 0.408 ± 0.044.

B3: H3 1-13 A Rme2a T Kac Q T A R K S T G G (peptide)
chain: ARTKQTARKSTGG
As for B3, the “peptide microarray binding signal” value was found to be 0.0125 ± 0.00079 in assay [1] (peptide modifications: H3R2me2a H3K4ac, binder concentration: 50 nM); 0.0335 ± 0.0053 in assay [1] (peptide modifications: H3R2me2a H3K4ac, binder concentration: 500 nM); 0.0118 ± 0.0039 in assay [2] (peptide modifications: H3R2me2a H3K4ac, binder concentration: 10 nM); 0.0337 ± 0.0021 in assay [2] (peptide modifications: H3R2me2a H3K4ac, binder concentration: 100 nM); 0.00455 ± 0.00093 in assay [3] (setting [9]); 0.00639 ± 0.00058 in assay [3] (setting [10]). The entries for the “peptide microarray binding signal” value in assay [4] (setting [9]) and in assay [4] (setting [10]) were 0.0124 ± 0.0014 and 0.0053 ± 0.00063, respectively.

B4: H3 1-13 A Rme T K Q T A R Kme2 S T G G (peptide)
chain: ARTKQTARKSTGG
For B4, the “peptide microarray binding signal” value in assay [1] (peptide modifications: H3R2me1 H3K9me2, binder concentration: 50 nM) was determined as 0.151 ± 0.01; in assay [1] (peptide modifications: H3R2me1 H3K9me2, binder concentration: 500 nM), 0.167 ± 0.011; in assay [2] (peptide modifications: H3R2me1 H3K9me2, binder concentration: 10 nM) it was 0.047 ± 0.0094; in assay [2] (peptide modifications: H3R2me1 H3K9me2, binder concentration: 100 nM), 0.0747 ± 0.029; in assay [3] (setting [11]), 0.00563 ± 0.00089; in assay [3] (setting [12]), 0.00873 ± 0.0023. The “peptide microarray binding signal” value in assay [4] (setting [11]) stood at 0.022 ± 0.012; in assay [4] (setting [12]) it was 0.0186 ± 0.014.

B5: H3 1-13 A Rme2a T K Q T A R Kac S T G G (peptide)
chain: ARTKQTARKSTGG
For the molecule B5, the “peptide microarray binding signal” value in assay [1] (peptide modifications: H3R2me2a H3K9ac, binder concentration: 50 nM) is 0.132 ± 0.1; in assay [1] (peptide modifications: H3R2me2a H3K9ac, binder concentration: 500 nM), 0.0324 ± 0.01; in assay [2] (peptide modifications: H3R2me2a H3K9ac, binder concentration: 10 nM), 0.0189 ± 0.0011; in assay [2] (peptide modifications: H3R2me2a H3K9ac, binder concentration: 100 nM), 0.0301 ± 0.0026; in assay [3] (setting [13]), 0.00698 ± 0.00018; in assay [3] (setting [14]), 0.00799 ± 0.0008. The “peptide microarray binding signal” value was 0.00634 ± 0.0012 in assay [4] (setting [13]) and 0.0094 ± 0.0049 in assay [4] (setting [14]).

B6: H3 1-13 A Rcit T K Q T A R K S T G G (peptide)
chain: ARTKQTARKSTGG
As for B6, the “peptide microarray binding signal” value in assay [1] (peptide modifications: H3R2cit, binder concentration: 50 nM) was 0.00937 ± 0.00037; in assay [1] (peptide modifications: H3R2cit, binder concentration: 500 nM), 0.0298 ± 0.0055; in assay [2] (peptide modifications: H3R2cit, binder concentration: 10 nM), 0.012 ± 0.0023; in assay [2] (peptide modifications: H3R2cit, binder concentration: 100 nM), 0.0101 ± 0.001; in assay [3] (setting [15]), 0.00315 ± 0.00061; in assay [3] (setting [16]), 0.00126 ± 0.00016. Besides, the entries for the “peptide microarray binding signal” value in assay [4] (setting [15]) and in assay [4] (setting [16]) were 0.00101 ± 0.00014 and 0.000577 ± 1.6e-05, respectively.

B7: H3 1-13 A Rcit Tph K Q T A R K S T G G (peptide)
chain: ARTKQTARKSTGG
As for B7, the “peptide microarray binding signal” value in assay [1] (peptide modifications: H3R2cit H3T3ph, binder concentration: 50 nM) is 0.00364 ± 0.00018; in assay [1] (peptide modifications: H3R2cit H3T3ph, binder concentration: 500 nM), 0.0133 ± 0.0009; in assay [2] (peptide modifications: H3R2cit H3T3ph, binder concentration: 10 nM), 0.00125 ± 3.1e-05; in assay [2] (peptide modifications: H3R2cit H3T3ph, binder concentration: 100 nM), 0.0167 ± 0.011; in assay [3] (setting [17]) it was 0.00283 ± 0.00066; in assay [3] (setting [18]), 0.00126 ± 8.7e-05. In addition, the “peptide microarray binding signal” value stood at 0.000846 ± 7.1e-05 in assay [4] (setting [17]) and 0.000807 ± 2.9e-05 in assay [4] (setting [18]).

B8: H3 1-13 A Rme2a T Kme3 Q T A R K S T G G (peptide)
chain: ARTKQTARKSTGG
As for B8, the “peptide microarray binding signal” value stood at 0.00912 ± 0.00034 in assay [1] (peptide modifications: H3R2me2a H3K4me3, binder concentration: 50 nM); 0.0301 ± 0.00069 in assay [1] (peptide modifications: H3R2me2a H3K4me3, binder concentration: 500 nM); 0.0149 ± 0.0016 in assay [2] (peptide modifications: H3R2me2a H3K4me3, binder concentration: 10 nM); 0.013 ± 0.0056 in assay [2] (peptide modifications: H3R2me2a H3K4me3, binder concentration: 100 nM); 0.989 ± 0.041 in assay [3] (setting [19]); 0.193 ± 0.0034 in assay [3] (setting [20]). For the same molecule, the figures for the “peptide microarray binding signal” value in assay [4] (setting [19]) and in assay [4] (setting [20]) were 0.249 ± 0.031 and 0.0997 ± 0.026, respectively.

B9: H3 1-13 A Rme Tph K Q T A R K S T G G (peptide)
chain: ARTKQTARKSTGG
With B9, the “peptide microarray binding signal” value was determined as 0.00649 ± 0.00021 in assay [1] (peptide modifications: H3R2me1 H3T3ph, binder concentration: 50 nM); 0.0224 ± 0.0029 in assay [1] (peptide modifications: H3R2me1 H3T3ph, binder concentration: 500 nM); 0.00382 ± 7e-05 in assay [2] (peptide modifications: H3R2me1 H3T3ph, binder concentration: 10 nM); 0.0254 ± 0.0015 in assay [2] (peptide modifications: H3R2me1 H3T3ph, binder concentration: 100 nM); 0.00321 ± 0.0015 in assay [3] (setting [21]); 0.00183 ± 0.00011 in assay [3] (setting [22]). In addition, the results for the “peptide microarray binding signal” value in assay [4] (setting [21]) and in assay [4] (setting [22]) were 0.00154 ± 0.00026 and 0.000692 ± 1.5e-05, respectively.

B10: H3 1-13 A Rme T Kac Q T A R K S T G G (peptide)
chain: ARTKQTARKSTGG
As for B10, the “peptide microarray binding signal” value in assay [1] (peptide modifications: H3R2me1 H3K4ac, binder concentration: 50 nM) came to 0.00636 ± 0.00044; in assay [1] (peptide modifications: H3R2me1 H3K4ac, binder concentration: 500 nM), 0.00867 ± 0.00048; in assay [2] (peptide modifications: H3R2me1 H3K4ac, binder concentration: 10 nM), 0.0133 ± 0.0026; in assay [2] (peptide modifications: H3R2me1 H3K4ac, binder concentration: 100 nM), 0.0738 ± 0.0056; in assay [3] (setting [23]), 0.00115 ± 0.0001; in assay [3] (setting [24]), 0.001541 ± 1.5e-05. For the same molecule, the “peptide microarray binding signal” value in assay [4] (setting [23]) worked out at 0.00402 ± 0.0014; in assay [4] (setting [24]) it was 0.0011 ± 2.2e-05.
